Reference: PubChem BioAssay (NCI)
The panel holds about 83,000 compounds, 20% with a hit somewhere; the sample as a whole holds those more often.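 Negative percent growth values reflect cell death: -40 means 40% of the cells present at the start died, and -100 means all died.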 A number with no mark means an inactive call. Active and inactive are the calls of the source. How the source made its calls: active means growth percent below 10; inactive means the rest.

test system: BT-549 breast; assay: NCI-60 one-dose screen, 48 h (100 = growth as untreated, 0 = no growth, -100 = all killed); conditions: 10 µM

Structure (SMILES) | growth
CC(C)N(CCOc1cccc(-c2nc3sccn3c2-c2ccnc(S(C)(=O)=O)n2)c1)C(C)C | 128%
Cc1ccc(/C=C/C(=O)C(=O)/C=C/c2ccc(C)cc2)cc1 | 95.3%
O=C(Nc1cc(Cl)cc2c1-c1ccc(Cl)cc1C2O)C(Cl)Cl (stereo not drawn) | 95.3%
COc1cc(Cc2cc(-c3ccccc3)n[nH]c2=O)cc(OC)c1OC | 54.1%
Cc1cc(C(C#N)c2ccc(Cl)cc2)c(Cl)cc1NC(=O)c1cc(I)cc(I)c1O (stereo not drawn) | 36.8%
C/C=C/C1=CN2C(=O)c3cc(OC4OC(C)C(NC)C(C)(O)C4O)c(C)c(O)c3N=C[C@@H]2C1 (stereo partly drawn) | -34.4% (active)
CNC(=O)c1c(I)c(NC(C)=O)c(I)c(C(=O)O)c1I | 113%
COc1ccc(Nc2cnc3cc(NS(=O)(=O)c4ccc(C)cc4)ccc3n2)cc1 | 98.1%
COc1cc(-c2nn(-c3ccc(NC(=O)NCCCNC(=O)c4ccccc4)cc3)cc2-c2ccncc2)ccc1Cl | 22.8%
OCC1OC(n2ccc3c(NO)ncnc32)C(O)C1O (stereo not drawn) | -31.5% (active)
C[C@]12CC[C@@H]3c4ccc(OS(=O)(=O)O)cc4CC[C@H]3[C@@H]1CC[C@@H]2NS(=O)(=O)c1ccc(-c2ccccc2)cc1 | 53.9%
CCN1CCN(CCC(=O)Nc2cccc(-n3cc(-c4ccncc4)c(-c4ccc(Cl)c(OC)c4)n3)c2)CC1 | 39.2%
COc1ccc(-c2nnc(SCC(=O)Nc3ccc(C(=O)/C=C/c4ccccc4)cc3)n2-c2ccccc2)cc1OC | 92.8%
